Data as given in PubChem BioAssay (NCI).
This is part of a sample that, as a whole, favours compounds with a hit. Of some 83,000 tested, about 20% had one in any assay.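 Growth was measured after 48 h exposure to one concentration of compound in 96-well plates. Values under 10 count as active.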 Unmarked numbers belong to inactive results. The source made the active and inactive calls.

Key:
Experiment in all cases: NCI-60 one-dose screen, 48 h (100 = growth as untreated, 0 = no growth, -100 = all killed)
Conditions in all cases: 10 µM unless noted
[1] = test system: NCI-H226 lung
[2] = test system: NCI-H322M lung
[3] = test system: HOP-62 NSCLC
[4] = test system: NCI-H460 lung
[5] = test system: HOP-92 NSCLC
[6] = test system: NCI-H522 lung
[7] = test system: A549/ATCC NSCLC
[8] = test system: 786-0 renal
[9] = test system: COLO 205 colon
[10] = test system: DU-145 prostate
[11] = test system: K-562 leukemia
[12] = test system: MALME-3M melanoma
[13] = test system: MDA-MB-231 breast
[14] = test system: RXF 393 renal
[15] = test system: SF-268 CNS
[16] = test system: SF-295 CNS
[17] = test system: SF-539 CNS
[18] = test system: UACC-257 melanoma
[19] = test system: M14 melanoma
[20] = test system: HCT-15 colon

COc1cc(/C=C/C(=O)c2ccccc2)ccc1Oc1nc(NCCO)nc(N2CCOCC2)n1
growth [1]: 107%
growth [2]: 99.3%
growth [3]: 90.1%
growth [4]: 110%
growth [5]: 90.9%
growth [6]: 99.3%
growth [7]: 98.8%
growth [8]: 105%
growth [9]: 116%
growth [10]: 104%
growth [11]: 22.9%
growth [12]: 93.7%
growth [13]: 97.1%
growth [14]: 105%
growth [15]: 103%
growth [16]: 99.7%
growth [17]: 94.2%
growth [18]: 95.4%
growth [19]: 99.3%
growth [20]: 90.9%

O=C(CCN1C(=O)/C(=C/c2ccccc2F)SC1=S)N1CCOCC1
growth [1]: 105%
growth [2]: 80.5%
growth [3]: 117%
growth [4]: 90.7%
growth [5]: 133%
growth [6]: 41.4%
growth [7]: 102%
growth [8]: 77.4%
growth [9]: 108%
growth [10]: 57.5%
growth [11]: 32.2%
growth [12]: 74.1%
growth [13]: 71%
growth [14]: 41.2%
growth [15]: 101%
growth [16]: 97.8%
growth [17]: 87.8%
growth [18]: 89.8%
growth [19]: 80.5%
growth [20]: 45.5%

Clc1ccc2c(NCCCN3CCOCC3)c3oc4ccccc4c3nc2c1
growth [1]: 45.3%
growth [2]: 37.8%
growth [3]: 66.5%
growth [4]: 13.8%
growth [5]: 48.7%
growth [6]: 43.1%
growth [7]: 44.3%
growth [8]: 28.3%
growth [9]: 29.9%
growth [10]: 31.3%
growth [11]: 13.2%
growth [12]: 40.6%
growth [13]: 33.8%
growth [14]: 29.1%
growth [15]: 48.6%
growth [16]: 31.3%
growth [17]: 26.5%
growth [18]: 87.4%
growth [19]: 42.7%
growth [20]: 21.6%

COc1ccc(/C=N/NC(=O)c2[nH]c3ccc(Br)cc3c2-c2ccccc2)o1
growth [1]: 49.7%
growth [2]: 44.2%
growth [3]: 47.6%
growth [4]: 0.221% (active)
growth [5]: 33.2%
growth [6]: -54.6% (active)
growth [7]: 30.4%
growth [8]: 13.3%
growth [9]: -47.8% (active)
growth [10]: 20%
growth [11]: 12.1%
growth [12]: 51.5%
growth [13]: -5.34% (active)
growth [14]: 50.9%
growth [15]: 38.6%
growth [16]: 16.6%
growth [17]: -17.4% (active)
growth [18]: 54.1%
growth [19]: -1.43% (active)
growth [20]: 10.7%

C#Cc1nc(C2=C(C)C(=N\O)/C(=N/O)C2)cs1
growth [1]: 101%
growth [2]: 99.2%
growth [3]: 101%
growth [4]: 97%
growth [5]: 88.5%
growth [6]: 91.8%
growth [7]: 95.3%
growth [8]: -90.9% (active)
growth [9]: 118%
growth [10]: 92.2%
growth [11]: 94%
growth [12]: 94.4%
growth [13]: 61.4%
growth [14]: 104%
growth [15]: 86.1%
growth [16]: 101%
growth [17]: 93.9%
growth [18]: 102%
growth [19]: 89.6%
growth [20]: 94.5%

CN(C)CCCNc1c2ccccc2nc2c1oc1ccc(Cl)cc12
growth [1]: 28.5%
growth [2]: 24.4%
growth [3]: 55.7%
growth [4]: 12.6%
growth [5]: 34.8%
growth [6]: 38%
growth [7]: 27.5%
growth [8]: 18.6%
growth [9]: 14.5%
growth [10]: 20.8%
growth [11]: -1.57% (active)
growth [12]: 30.7%
growth [13]: -31.7% (active)
growth [14]: -65.8% (active)
growth [15]: 40.9%
growth [16]: 24.6%
growth [17]: 18.3%
growth [18]: 49.9%
growth [19]: 27%
growth [20]: -31.1% (active)

CNC(=O)c1cc(-c2ccc(NC(=O)Nc3ccc(N4CCOCC4)c(C(F)(F)F)c3)cc2)nc2cccnc12
growth [1]: 54.8%
growth [2]: 71.7%
growth [3]: 80.6%
growth [4]: 23.9%
growth [5]: 57.2%
growth [6]: 65.5%
growth [7]: 51.6%
growth [8]: 25.9%
growth [9]: 84.7%
growth [10]: 69.6%
growth [11]: 34.3%
growth [12]: 60.7%
growth [13]: 63.9%
growth [14]: -15.9% (active)
growth [15]: 80.2%
growth [16]: 9.49% (active)
growth [17]: 30.1%
growth [18]: 89.2%
growth [19]: 77.2%
growth [20]: 33.5%

Cn1ccnc1C(=O)/C=C/c1ccc(NC(=O)Nc2ccc(F)cc2)cc1
growth [1]: 63.3%
growth [2]: 49.5%
growth [3]: 31%
growth [4]: 7.07% (active)
growth [5]: 78.2%
growth [6]: 14.7%
growth [7]: 36.4%
growth [8]: 27.3%
growth [9]: 49.5%
growth [10]: 35.1%
growth [11]: 9.78% (active)
growth [12]: 69%
growth [13]: 28.8%
growth [14]: 19.4%
growth [15]: 55.6%
growth [16]: 23.3%
growth [17]: -15.6% (active)
growth [18]: 85.6%
growth [19]: 45.1%
growth [20]: 21%

COc1ccc(C(=O)/C=C/c2ccc(OCc3ccc(Cl)cc3)c(OC)c2)cc1OC
growth [1]: 56.4%
growth [2]: 70.9%
growth [3]: 103%
growth [4]: 61.9%
growth [5]: 64.9%
growth [6]: 68.3%
growth [7]: 70%
growth [8]: 80.7%
growth [9]: 88.4%
growth [10]: 72.3%
growth [11]: 23.9%
growth [12]: 82.3%
growth [13]: 57.7%
growth [14]: 96.2%
growth [15]: 78.7%
growth [16]: 68.3%
growth [17]: 71.8%
growth [18]: 83.5%
growth [19]: 78.1%
growth [20]: 34.2%

Cc1c(NC(=O)CSc2nc3sc4c(c3c(=O)n2-c2ccc(Cl)cc2)CCCC4)c(=O)n(-c2ccccc2)n1C
growth [1]: 108%
growth [2]: 94.9%
growth [3]: 99.3%
growth [4]: 96.8%
growth [5]: 96.3%
growth [6]: 96.8%
growth [7]: 81.2%
growth [8]: 102%
growth [9]: 106%
growth [10]: 89.4%
growth [11]: 90.2%
growth [12]: 102%
growth [13]: 93.4%
growth [14]: 104%
growth [15]: 80.3%
growth [16]: 95.5%
growth [17]: 89.5%
growth [18]: 102%
growth [19]: 95.2%
growth [20]: 93.3%

Clc1ccc2c(NCCCn3ccnc3)c3oc4ccc(Cl)cc4c3nc2c1
growth [1]: 57.8%
growth [2]: 71%
growth [3]: 66.6%
growth [4]: 11.1%
growth [5]: 57.4%
growth [6]: 82.9%
growth [7]: 89.2%
growth [8]: 41.6%
growth [9]: 96.5%
growth [10]: 92%
growth [11]: 66.2%
growth [12]: 96.5%
growth [13]: 58.8%
growth [14]: 55.4%
growth [15]: 91.1%
growth [16]: 86.4%
growth [17]: 84%
growth [18]: 97.9%
growth [19]: 105%
growth [20]: 51.9%

COc1cccc(-c2nn(-c3ccccc3)cc2-c2ccnc(N3CCN(C(=O)Nc4ccc(F)cc4)CC3)c2)c1
growth [1]: 66.7%
growth [2]: 79.2%
growth [3]: 102%
growth [4]: 69.5%
growth [5]: 63.1%
growth [6]: 36.2%
growth [7]: 55.9%
growth [8]: 68.1%
growth [9]: 64.7%
growth [10]: 67.5%
growth [11]: 30.8%
growth [12]: 76.7%
growth [13]: 52.6%
growth [14]: 63.4%
growth [15]: 85.3%
growth [16]: 64.8%
growth [17]: 66.9%
growth [18]: 85.8%
growth [19]: 32.4%
growth [20]: 35.8%

CC(C)(C)Nc1nc2c(OCCc3ccccc3)cccn2c1-c1ccc(O)cc1
growth [1]: 63%
growth [2]: 89.9%
growth [3]: 80.3%
growth [4]: 45.8%
growth [5]: 28.3%
growth [6]: 57.5%
growth [7]: 48.6%
growth [8]: 73.3%
growth [9]: 85.6%
growth [10]: 97.3%
growth [11]: 17.4%
growth [12]: 62.5%
growth [13]: 79.6%
growth [14]: 21.2%
growth [15]: 91.3%
growth [16]: 36%
growth [17]: 72.9%
growth [18]: 97.9%
growth [19]: 63.1%
growth [20]: 2.12% (active)

CCN1C(=S)N(CC)C2C1NN=C1SC(c3ccccc3)=CC(=O)N12 (stereo not given)
growth [1]: 101%
growth [2]: 110%
growth [3]: 100%
growth [4]: 117%
growth [5]: 103%
growth [6]: 94.5%
growth [7]: 101%
growth [8]: 104%
growth [9]: 115%
growth [10]: 117%
growth [11]: 57.1%
growth [12]: 105%
growth [13]: 94%
growth [14]: 89%
growth [15]: 115%
growth [16]: 106%
growth [17]: 98%
growth [18]: 103%
growth [19]: 106%
growth [20]: 78.2%
